Measured values as given in PubChem BioAssay AID1347431 (National Center for Advancing Translational Sciences (NCATS), 2020).
In all, about 1,200 compounds went through this assay and fewer than 10 were called active. These entries were drawn from the full list. Unmarked numbers belong to inactive results. Calls follow the shape of the dose curve; as a rule, active = well fitted curve in the direction sought with a large enough effect; inconclusive = small, poorly fitted or top-dose-only effect, or another doubt; inactive = no such curve, though single readings can be large or run the other way.

Assay: Confirmatory qHTS assay for inhibitors of Activation Induced Cytidine Deaminase (AID): UDG signals; also: 0% is about no effect
Details: UDG coupled enzyme activity counter-screen; series mostly up to 115 µM; activity change, negative = inhibition: at the top concentration
Excerpt: Assay Provider (PI) Patricia Gearhart Ph.D.
National Institute on Aging
National Institute of Health (NIH), Bethesda, MD
Assay Provider (PI) Rahul Kohli Ph.D.
Perelman School of Medicine
University of Pennsylvania, Philadelphia, PA
Activation-Induced Deaminase (AID) is a cytosine deaminase which converts cytosine into uracil within stretches of ssDNA. The presence of uracil in DNA initiates a cascade of mutagenic DNA repair to introduce point mutations and DNA double strand breaks. Specific targeting of AID to the immunoglobulin heavy chain loci (Igh) promotes mutagenesis in the antibody variable region for somatic hypermutation (SHM) or switch regions leading to class switch recombination (CSR). However, AID also plays a role in accumulating unnecessary mutations across the genome. Mis-targeting of AID results in the initiation of tumor development and leads to greater drug resistance among cancer cells when continually expressed. To identify an AID inhibitor, a small molecule library will be screened in collaboration with NCATS core facility at NIH. To confirm biological function, inhibitors will be examined in an in vitro murine B-cell activation assay and subsequent secondary validation screens. Top molecules will be further screened to identify inhibitory efficacy against a wild type primary splenocytes assay. Using these approaches, we hope to identify a small molecule with great efficacy and low toxicity for use as a molecular probe to further characterize AID's intricacies, or even as a therapeutic.
A FRET based analysis of cytosine deamination, was developed to identify potential inhibitors of AID catalytic activity. This screen has two signal output, Read 1 evaluates the AID inhibition response. The second readout (Read 2) evaluates UDG response and is uses as a counterscreen to exclude false positive inhibitors. Inhibition in AID and inactivity in the UDG signal is the desired outcome for this assay.
SEQUENCE No. (e.g., 1, 2, 3, etc.); […] (e.g., Cells, Incubation, Reagent, etc.); VALUE; DESCRIPTION
1a; Reagent; 3 uL; [4/3x] 1 uM AID/2.67 U/mL UDG
1b; Reagent; 3 uL; 2 U/mL UDG
1c; Reagent; 3 uL; 1 uM AID
2a; Compound; 46 nL; Follow-up plates (0.64 uM - 10 mM)
2b; Control; 46 nL; ATA ([…] - 10 mM)
3; Time; 10 min; incubation at room temperature
5; Time; 4 hr; incubation at room temperature
6; Reagent; 4 uL; [2x] 250 mM NaOH
7; Time; 15 sec; centrifuge at 1000 rpm
8; Time; 30 min; incubation at room temperature
9a; Detection; fluorescence (Read 1: AID); EnVision (PerkinElmer) plate reader, 540 excitation and 590 emission filters
9b; Detection; fluorescence (Read 2: UDG); EnVision (PerkinElmer) plate reader, 560 excitation and 665 emission filters
NOTES (numbers refer to sequence above)
1a; Reagents were dispensed in a medium-binding black solid-bottom Greiner plates (789176F) using a BioRptr liquid dispenser. Dispense 3 uL of [4/3x] 1 uM AID (provided by Kohli lab) and [4/3x] 2 U/mL UDG (NEB M0280L) into columns 1, 2, 5 to 48.
1b; Dispense 3 uL of [4/3x] 2 U/mL UDG into column 3.
1c; Dispense 3 uL of [4/3x] 1 uM AID into column 4.
2a; Compound (7-points [uM]: 0.64; 3.2; 16; 80; 400; 2,000; 10,000; […]) double pin-transferred (Dip Factor = 2) using the Kalypsys (Wako USA) pintool equipped with a 1536 pinhead for a final concentration range of 7.32 nM - 114 uM.
2b; 10 mM Aurintricarboxylic Acid (Sigma A1895) (ATA, 8-point, n = 2, 1:2.5 dilution in column 2) double pin-transferred (Dip Factor = 2) using the Kalypsys (Wako USA) pintool equipped with a 1536 pinhead for a [final] range of 186 nM - 114 uM.
3; Room temperature incubation.
4; Dispense 1 uL of substrate mixture from the Kohli lab [4x] […] DJC20 and [4x] 250 nM DJC23 into columns 1 to 48 .
5; Room temperature incubation.
6; Dispense 4 uL of substrate mixture [2x] 250 mM NaOH into columns 1 to 48.
7; Centrifugation step to remove bubbles.
8; Room temperature incubation
9a; Fluorescence signal (column label AID) was read using the EnVision plate reader. […]

In order of rising “activity change, negative = inhibition” value:
1. CCOC(=O)c1c(C)oc2nc(C)nc(N(CC(C)C)CC(C)C)c12  -17.5%
2. CC(C)(C)C1CCc2c(sc(NC(=O)c3ccccc3F)c2C(=O)NCc2ccco2)C1 (stereo unspecified)  -16.7%
3. COc1ccc(N2CCN(C(=O)c3nn(C)c4c3CSc3ccccc3-4)CC2)cc1  -14.2%
4. Cc1cc(N(C)Cc2ccccc2)n2nc(-c3ccc(C(C)(C)C)cc3)nc2n1  -13.6%
5. COc1ccc(CC(=O)NCC(c2cccs2)S(=O)(=O)c2ccc(Cl)cc2)cc1 (stereo unspecified)  -11.8%
6. COc1ccc(C2CC(=O)N3CN(C4CCCCC4)CSC3=C2C#N)c(OC)c1 (stereo unspecified)  -11.5%
7. COc1ccc(N(C)C(=O)c2cc3c(s2)-c2ccccc2OC3)cc1  -11.3%
8. Cc1ccc(-c2cn(-c3cccc(Cl)c3)c(S(=O)(=O)CC(=O)Nc3cccc(C)c3)n2)cc1  -10.9%
9. CCc1ccc2oc(C(=O)NCC(c3ccc(Cl)cc3)N3CCOCC3)c(C)c2c1 (stereo unspecified)  -10.8%
10. C=Cc1ccc(CSc2nc(-c3ccc(C)cc3)nc3c2Cc2c(CO)cnc(C)c2O3)cc1  -10.6%
11. COc1ccc(C(=O)N2CCc3cc(OC)c(OC)cc3C2COc2ccccc2OC)cc1 (stereo unspecified)  -10.4%
12. Cc1c(C(=O)N(C)Cc2ccccc2)sc2nc(-c3ccc(F)cc3)cn12  -10.1%
13. COc1ccc(OCC(=O)NCC(c2ccc(Cl)cc2)N2CCCCC2)cc1 (stereo unspecified)  -10.1%
14. Cc1ccc(-n2ncc(C(=O)N3CCN(Cc4ccccc4)CC3)c2C2CCN(C(=O)OC(C)(C)C)CC2)c(C)c1  -9.77%
15. Cc1ccc(Cl)cc1N1CCN(C(=O)Cn2cnc3nc4c(cc3c2=O)CCCC4)CC1  -9.53%
16. Cc1ccccc1-c1nc(CS(=O)CC(=O)N2CCN(c3cc(Cl)ccc3C)CC2)c(C)o1 (stereo unspecified)  -9.14%
17. CCc1ccc(CN(Cc2ccco2)C(=O)c2ccc(OC)cc2)cc1  -8.82%
18. CCCCn1c(-c2ccc(C)cc2)c(C)n2c3c(=O)n(C)c(=O)n(C)c3nc12  -8.55%
19. COc1ccc(CCN2CCC(CNC(=O)c3cnn(-c4ccc(C)cc4)c3C3CCN(C(=O)OC(C)(C)C)CC3)CC2)cc1  -7.6%
20. COc1ccccc1CC(=O)Nc1ccc2nc(Nc3cccc(C(F)(F)F)c3)cc(C)c2c1  -7.35%
21. CCOC(=O)c1cccc(NC(=O)c2oc3c(c2C)-c2nn(CC)cc2CC3)c1  -7.26%
22. CCn1cc2nc(SCc3cccc(C(F)(F)F)c3)n(Cc3ccc(C)cc3)c(=O)c2n1  -5.91%
23. CCc1ccc(NC(=O)c2cc(C(C)=O)n3ccccc23)cc1  -4.94%
24. COc1cccc(N2CCN(C(=O)c3cnn(-c4ccc(C)cc4C)c3C3CCN(C(=O)OC(C)(C)C)CC3)CC2)c1  -4.76%
25. N#CC1=C2SCN(C3CCCCC3)CN2C(=O)CC1c1c(F)cccc1Cl (stereo unspecified)  -4.69%
26. CCC(C)c1ccc(OCC(=O)Nc2cccc(-c3nc4ncccc4o3)c2)cc1 (stereo unspecified)  -3.86%
27. CC(C)CCN(Cc1ccco1)C(=O)c1cc2c(s1)-c1ccccc1OC2  -3.35%
28. Cc1cccc(N2CCN(C(=O)c3cccn3-c3nnc(N4CCCCC4)s3)CC2)c1C  -2.85%
29. CCCCN(CC)CCNC(=O)C1CCN(c2nnc(C)c3c(C)n(-c4ccc(C)cc4)nc23)CC1  -1.82%
30. CCCCN(CCCC)CC(O)Cn1cc(/C=C/C(=O)c2ccccc2)c2ccccc21 (stereo unspecified)  -1.73%
31. CC1CCCCN1CCNC(=O)c1ccc(Cn2c(SCc3ccccc3)nc3cccnc32)cc1 (stereo unspecified)  -1.41%
32. Cc1ccc(CNC(=O)C2CCCN(c3nc4ccccc4n4cccc34)C2)cc1 (stereo unspecified)  -0.725%
33. CCC(C(=O)N1CCN(c2ccccc2)CC1)n1nc(C)n2c(cc3sccc32)c1=O (stereo unspecified)  -0.471%
34. Cc1ccc2c(c1)C(c1ccc(F)cc1)N(C(=O)COc1ccc(Cl)cc1Cl)CC(=O)N2 (stereo unspecified)  -0.309%
35. CCCN(CCC)CCNC(=O)c1cc2c(-c3ccc(Cl)cc3)nn(C)c2s1  -0.229%
36. Cc1nc2c(-c3ccccc3)c(C)nn2c(C)c1CCC(=O)N1CCN(c2ccc(F)cc2)CC1  0.55%
37. CC1CCCCN1C(=O)c1ccc2c(c1)N(Cc1ccc(Cl)cc1)C(=O)c1ccccc1S2=O (stereo unspecified)  0.84%
38. COC(=O)c1ccc(CSc2nnc3ccc4ccccc4n23)cc1  1.41%
39. Cc1ccc(-n2c(=O)c3oc4ccccc4c3n(Cc3cccc(F)c3)c2=O)cc1C  1.83%
40. CCOC(=O)c1cc(-c2ccc(C)cc2)n(CCC(=O)Nc2ccc(OC)c(OC)c2)c1C  1.84%
41. CCOc1ccccc1CNC(=O)c1cnc2sc(N3CCCCCC3)nn2c1=O  1.93%
42. CS(=O)(=O)N(Cc1ccccc1)c1ccc(C(=O)Nc2ccc(Cl)cc2)cc1  2.66%
43. Cc1cccn2c(=O)c3cc(C(=O)N(Cc4ccccc4)C(C)C)sc3nc12  3.34%
44. Cc1cc(C)cc(Nc2nc3cc(Cl)c(Cl)cc3nc2-n2nc(C)cc2C)c1  4.6%
45. COc1ccc(CC(=O)N(Cc2nc(-c3ccc(C)cc3)no2)C(C)C)cc1  5.81%
46. CCn1cc(S(=O)(=O)c2ccc(Cl)cc2)c(=O)c2cc(F)c(N3CCOCC3)cc21  8.08%
